# Compound activity as filed in PubChem.
# Vif-A3F inh = qHTS for Inhibitors of Vif-A3F Interactions: qHTS. HeLa A3F-eYFP + Vif (tagged APOBEC3F with the HIV-1 protein that degrades it), YFP fluorescence increase. Potency, µM (highest dose often 46.1 µM), without a hit: at the highest dose activity, negative = active. hit rate 0.2% among 390,000. AID 602313, 2012; further: potency means the concentration at half of the fitted maximal effect; % of control where 0% means no effect; nearly all actives have a fitted effect of over 65% in size
#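 Fluorescence increase (Ex 488/Em 500-530) after overnight compound treatment at 37 deg C flags inhibition of Vif-driven A3F-eYFP loss in stable HeLa A3F-eYFP/Vif cells seeded overnight beforehand.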
# LDHA block = qHTS assay for inhibitors of human lactate dehydrogenase; purified LDHA, NADH/diaphorase-resazurin fluorescence; active compounds read low; activity change, % (values are at about 110 or 230 µM); hit rate 0.15% among 480,000; in the data active means activity change below about -30%; inconclusive means mostly about -25% to -30%;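 further: plate controls were DMSO wells for no effect and wells without enzyme for full effect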
#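 Human LDH5 (2 nM) was incubated with 0.06 mM NADH and 0.2 mM pyruvate for 5 min at room temperature in Tris pH 7.4. Remaining NADH was coupled through diaphorase/resazurin, and resorufin fluorescence was read at 0 and 20 min.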
# PINK1 expr mod = A Quantitative High throughput Screen to Identify Chemical Modulators of PINK1 Expression | PINK1 immunofluorescence, high-content cytometry, 24 h | Potency, µM (doses to about 76.6 µM), for inactives: at the top dose activation (PINK1 increase), usual class: activators | hit rate 0.2% among 410,000 | AID 624263, 2012; active means well fitted activation curve with a large enough effect; inconclusive means small, poorly fitted or top-dose-only effect; cell line not stated here; further: potency means the concentration at half of the fitted maximal effect; % of control where 0% means no effect; nearly all actives have a fitted effect of over 65% in size
#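 Cells are seeded, rested 12 hours, then given compound at five concentrations or DMSO for 24 hours. After fixation, blocking and antibody staining, PINK1 amount and mitochondrial localization are scored; CCCP serves as control.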
# Glioma ERSR ind = qHTS for Inducers of the Endoplasmic Reticulum Stress Response (ERSR) in Human Glioma: qHTS; U87-MG GRP78 promoter luciferase reporter, 16 h; Potency, µM, for inactives: at the top dose activation, most hits filed as activators; hit rate 0.02% among 420,000; further: potency means the concentration at half of the fitted maximal effect; series mostly up to about 76 µM; % of control where 0% means no effect; nearly all actives have a fitted effect of over 35% in size
#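 ERSR induction read as luciferase luminescence (Bright-Glo, 10 min at room temperature) in stably transfected human U87-MG glioma cells exposed to compounds for 16 h, using GRP78 as sensor.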
# Vif-A3G inh = qHTS for Inhibitors of Vif-A3G Interactions: qHTS; hit rate 0.076% among 410,000; Potency, µM (doses to about 46.1 µM), without a hit: at the top dose activity, negative = active, usual class: inhibitors; AID 602310, 2012; HeLa A3G-eYFP + Vif (tagged APOBEC3G with the HIV-1 protein that degrades it), YFP fluorescence, overnight; DNA dC->dU-editing enzyme APOBEC-3G (Homo sapiens), Q9HC16; further: potency means the concentration at half of the fitted maximal effect; on the % scale 0 is the no-effect control and ±100 the full control effect; nearly all actives have a fitted effect of over 60% in size
# Target sequence (Q9HC16 whole entry, looked up): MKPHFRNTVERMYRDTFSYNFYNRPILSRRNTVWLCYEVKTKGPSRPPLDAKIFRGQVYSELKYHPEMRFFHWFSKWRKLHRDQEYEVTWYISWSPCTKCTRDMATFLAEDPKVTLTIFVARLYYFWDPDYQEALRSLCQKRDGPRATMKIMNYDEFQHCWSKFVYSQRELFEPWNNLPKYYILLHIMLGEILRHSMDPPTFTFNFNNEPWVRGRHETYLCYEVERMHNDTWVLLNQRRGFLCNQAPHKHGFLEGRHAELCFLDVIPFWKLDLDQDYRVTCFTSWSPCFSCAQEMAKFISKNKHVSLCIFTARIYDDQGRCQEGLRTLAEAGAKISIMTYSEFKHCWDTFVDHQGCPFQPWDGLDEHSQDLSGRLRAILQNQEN
#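 Read-out is eYFP fluorescence (Ex 488/Em 500-530) from Vif-expressing HeLa A3G-eYFP cells; more signal means A3G escaped Vif-mediated degradation. Cells plated overnight, compound pinned in, incubated overnight at 37 deg C.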
# pAkt inh = HTS Assay for Inhibitors of Akt Phophorylation: Primary Screen; Neuro2A IGF-stimulated pAkt S473 HTRF, 20 min; active compounds read low; activity change, % for hits at 50 µM; hit rate 0.32% among 360,000; AID 651550, 2012; in the data active means activity change below about -80%; inconclusive means mostly about -51% to -80%; further: on the % scale 0 is the no-effect control and ±100 the full control effect
#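 Single-point screen (50 µM final compound) in Neuro2A cells stimulated 20 min with 6 nM IGF at 37 deg C. After lysis, Ser473-phosphorylated Akt read by HTRF (ex 330 nm, em 615/665 nm) as the 665/615 ratio.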
# The depositor's hits bear a star; i = inactive; ? = inconclusive; . = no result shown; ! = not active in a repeat; [ ] = remark or other dose. The list is not random: actives were taken first. Their share in the collection is about 0.74%. Unless noted, the call rests on the fitted dose curve; in most records, active means well fitted curve in the direction sought with a large enough effect; inconclusive means small, poorly fitted or top-dose-only effect, or another doubt; inactive means no such curve, though single readings can be large; an effect the other way counts as inactive or inconclusive.
SMILES,Vif-A3F inh,LDHA block,PINK1 expr mod,Glioma ERSR ind,Vif-A3G inh,pAkt inh
CN(C)C(=O)c1ccc(NC(=O)c2ccc(-c3ccccc3)cc2)cc1,.,5,.,.,.,.
CC(C)CCC(C)(N)C(=O)O (stereo not drawn),.,-1,.,.,.,.
O=C(COC(=O)c1cc(=O)[nH]c2ccccc12)Nc1ccccc1,.,19,.,.,.,.
Cc1ccc(NC(=O)C(C#N)C(=O)CC(C)C)cc1 (stereo not drawn),.,-3,.,.,.,.
O=C(N/N=C/c1sc(=O)n(Cc2ccc(Br)cc2)c1Cl)c1ccco1,?,-46*,18%,-7%,?,i
O=C(COc1ccccc1)Nc1nc(-c2ccc(Br)s2)ns1,.,1,.,.,.,.
O=C(c1cccnc1)N1CCN(Cc2c[nH]c3ccccc23)CC1,.,-3,.,.,.,.
Cc1nc(SCC(=O)Nc2ccc(F)cc2)c2oc3ccccc3c2n1,-4%,-5,11%,-3%,3%,-90%*
Fc1ccc(CNCCN2CCCC2)cc1,.,9,.,.,.,.
Cn1c(COc2ccc3c(c2)CCCC3)nnc1SCC(=O)NC1CCCCC1,.,13,.,.,.,.
CCN(CC)CCNCc1ccc(C)s1,.,-5,.,.,.,.
CN(C)CCNC(=O)CN1CCN(C(C(=O)O)c2c[nH]c3cc(OCc4ccccc4)ccc23)CC1 (stereo not drawn),.,-1,.,.,.,.
CCn1c(COc2ccc(C)cc2)nnc1SCC(=O)Nc1ccc2c(c1)OCCO2,5%,-2,3%,-2%,4%,-108%*
CCOC(=O)/C=C(\C)Sc1cc(O)c2ccccc2c1O,22µM*,17,8%,-13%,?,i
COc1ccc(CCNC(=O)COC(=O)c2cnc(C)cn2)cc1,-6%,-4,0%,-4%,0%,-109%*
Nc1cc(=O)nc(SCC(=O)Nc2ccccc2)n1-c1ccccc1,-5%,-2,-1%,-3%,0%,i
CCCCNc1c(-c2ccc(Sc3ccc(OC)cc3)cc2)nc2cc(C)ccn12,-1%,-16,28µM*,12%,2%,i
CC(C)CC(=O)Nc1ccc(N2CCN(S(C)(=O)=O)CC2)cc1,4%,-6,3%,0%,-3%,i
COc1cccc(/C=N/NC(=O)c2cc3c(OC)cccc3[nH]2)c1O,0%,-2,40µM*,-1%,-7%,i
CN(C)c1ccc(/C=C(\C#N)c2nc3ccccc3c(=O)[nH]2)cc1,5µM*,-5,1%,3%,?,.
N#CC(Cc1ccccc1CO)c1nc2ccccc2s1 (stereo not drawn),.,4,.,.,.,.
Cc1cc2ccccc2n1CC(=O)NC1CCN(C(C)(C)C)CC1,.,-9,.,.,.,.
Cc1ccc2oc(/N=C(\N)NC(=O)C3CC3)nc2c1,-4%,0,8%,-8%,?,i
COc1ccc(OC)c(NC(=O)CSc2nnc(C3CCCCC3)n2-c2ccccc2)c1,2%,-1,-2%,-6%,-9%,-111%*
CCOP(=O)(c1c(F)c(F)c(F)c(F)c1F)C(O)c1ccccc1 (stereo not drawn),7%,0,-1%,-1%,-2%,-116%*
SMILES,Vif-A3F inh,LDHA block,PINK1 expr mod,Glioma ERSR ind,Vif-A3G inh,pAkt inh
O=C(CNC(=O)Cc1ccccc1)NCC(=O)OCC(=O)c1cccc2ccccc12,-3%,-41*!,?,-2%,?,i
CCCCN1C(=O)/C(=C/C=C2\Oc3ccccc3N2CC)SC1=S,i,0,?,-2%,1.6µM*,i
CC(C)(N)c1nnnn1-c1ccc2c(c1)OCO2,.,2,.,.,.,.
Cc1ccc(NC(=O)C(C)Sc2nnc(-c3cccnc3)n2-c2ccccc2)cc1 (stereo not drawn),-1%,3,4%[38.3 µM],-6%,-7%,i
C/C(=N\NC(=O)Cc1ccccc1)c1ccc(Br)s1,-3%,-2,3%,1%,-2%,i
CCC(C)n1c(NC(=O)c2ccccc2)c(C#N)c2nc3ccccc3nc21 (stereo not drawn),32µM*,19,?,-4%,?,i
Cc1c2ccccc2nc2c(F)c(N(C)C)c(F)c(F)c12,25µM*,6,-1%,5%,?,i
N#Cc1nc(/C=C/c2ccc(Cl)cc2)oc1N1CCN(C(=O)c2ccco2)CC1,.,7,.,.,.,.
CCOC(=O)N1CCN(Cc2ccccn2)CC1,.,?,3%,-2%,-6%,-105%*
Cc1ccc(NC(=O)c2ccc(NCc3ccco3)c([N+](=O)[O-])c2)cc1Cl,8.9µM*,-2,?,-2%,?,i
CCc1ccc(/C=C/c2c[nH]c3ccccc23)[n+](CC)c1,?,-11,32µM*,-4%,?,i
COc1ccc(CCNC(=O)CCn2cccc2)cc1OC,2%,-6,0%,-4%,2%,-101%*
c1ccc(-c2cc3c(ccc4nonc43)nn2)cc1,-11%,0,0%,0%,-1%,i
O=C(CCNS(=O)(=O)c1cccc2nsnc12)NCCC1=CCCCC1,-9%,7,-1%,-2%,1%,-111%*
Brc1ccc(CN2CCSCC2)cc1,-6%,-30*,?,-5%,-1%,i
c1ccc(-c2ccccc2OCCCN2CCOCC2)cc1,-14%,-30*,-1%,-1%,1%,i
C=CCOC(=O)C1=C(C)NC(C)=C(C(=O)OCC=C)C1c1cn(-c2ccccc2)nc1-c1ccco1,-13%,-6,12%,-7%,8.9µM*,i
O=C(OCc1ccccc1)N1CCC2CC1c1cc(-c3ccc(F)cc3)ccc12 (stereo not drawn),4%,-1,5%,-1%,1%,i
CCN(CC)S(=O)(=O)c1cccc(C(=O)NCC2CCCO2)c1 (stereo not drawn),2%,-3,-1%[38.3 µM],-1%,2%,i
COc1ccc(NC(=O)CSc2nc3c(oc4ccccc43)c(=O)n2Cc2ccco2)cc1Cl,8.9µM*,-5,3%,-2%,?,.
CC(=O)CC1(C#N)C(N)=C(C=O)CC1(C#N)C#N (stereo not drawn),.,36,.,.,.,.
